Laboratory results as given in PubChem BioAssay AID1159580 (chemical genetic matrix, 2015).
Several values for one entry are separate records, joined by “and”; a condition that tells them apart may be missing. Identical values can stand only once. Hit rate of the full screen: of about 5,500 compounds, about 2,000 (36%) were called active. Not shown: some 18% with an inconclusive outcome. Cut-off read from the data, not from the text of the source: active = normalized growth mostly below about 0.91 (no sharp cut-off); inconclusive = no clear call, values can overlap the other calls; inactive = mostly above about 0.92. The list shows a part of the results.

Test: chemical genetic growth profiling, strain panel (AID 1159580);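 note: tested at 20 µM; growth read once vehicle control cultures reached saturation at 30 °C; 1 = growth at the plate median or of vehicle wells; lower values mean less growth of the strain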
Conditions: S. cerevisiae deletion strains, growth OD

Measured: normalized growth

CNCCCC12CCC(c3ccccc31)c1ccccc12
inactive: locus YAL013W, strain DEP1, stronger effect = lower value 0.974 and 1.01 | locus YAL021C, strain ccr4, stronger effect = lower value 0.931 | locus YAL030W, strain snc1, stronger effect = lower value 0.999 | locus YAL040C, strain CLN3, stronger effect = lower value 1 | locus YBL061C, strain skt5, stronger effect = lower value 0.979 | locus YBR009C, strain hhf1, stronger effect = lower value 0.992 | locus YBR021W, strain FUR4, stronger effect = lower value 0.948 | locus YBR023C, strain chs3, stronger effect = lower value 0.957 | locus YBR171W, strain sec66, stronger effect = lower value 0.99 | locus YBR229C, strain ROT2, stronger effect = lower value 0.974 | locus YBR231C, strain swc5, stronger effect = lower value 0.956 | locus YBR279W, strain paf1, stronger effect = lower value 0.971 | locus YCL011C, strain gbp2, stronger effect = lower value 0.963 | locus YCL016C, strain dcc1, stronger effect = lower value 0.976 | locus YCL029C, strain bik1, stronger effect = lower value 0.994 | locus YCL061C, strain MRC1 (second series), stronger effect = lower value 0.999 | locus YCL069W, strain vba3, stronger effect = lower value 1.01 | locus YCR088W, strain abp1, stronger effect = lower value 0.998 | locus YDL005C, strain med2, stronger effect = lower value 0.972 | locus YDL035C, strain GPR1, stronger effect = lower value 0.998 | locus YDL040C, strain nat1, stronger effect = lower value 0.989 | locus YDL074C, strain BRE1, stronger effect = lower value 0.97 | locus YDL101C, strain DUN1, stronger effect = lower value 0.981 | locus YDL134C, strain PPH21, stronger effect = lower value 0.984 | locus YDL185W, strain tfp1, stronger effect = lower value 0.978 | locus YDL192W, strain arf1, stronger effect = lower value 0.991 | locus YDR001C, strain nth1, stronger effect = lower value 0.975 | locus YDR069C, strain doa4, stronger effect = lower value 0.918 | locus YDR101C, strain arx1, stronger effect = lower value 1.01 | locus YDR137W, strain rgp1, stronger effect = lower value 1.02 | locus YDR159W, strain sac3, stronger effect = lower value 0.95 | locus YDR162C, strain NBP2, stronger effect = lower value 0.996 | locus YDR195W, strain ref2 1.03 | locus YDR297W, strain sur2, stronger effect = lower value 0.975 | locus YDR318W, strain mcm21, stronger effect = lower value 0.973 | locus YDR334W, strain swr1, stronger effect = lower value 0.995 | locus YDR335W, strain msn5, stronger effect = lower value 0.982 | locus YDR363W, strain ESC2, stronger effect = lower value 1.01 | locus YDR388W, stronger effect = lower value 0.983 | locus YDR392W, strain spt3, stronger effect = lower value 0.999 | locus YDR502C, strain sam2, stronger effect = lower value 0.976 | locus YEL003W, strain gim4, stronger effect = lower value 0.978 | locus YEL037C, strain rad23, stronger effect = lower value 0.997 | locus YEL061C, strain CIN8 (second series), stronger effect = lower value 0.975 | locus YEL061C, strain CIN8, stronger effect = lower value 1.01 | locus YER002W, strain NOP16, stronger effect = lower value 1 | locus YER015W, strain faa2, stronger effect = lower value 0.978 | locus YER016W, strain bim1, stronger effect = lower value 0.996 | locus YER110C, stronger effect = lower value 0.989 | locus YER111C, strain swi4, stronger effect = lower value 0.995 | locus YER155C, strain BEM2 (second series), stronger effect = lower value 0.977 | locus YER155C, strain BEM2, stronger effect = lower value 1.01 | locus YER167W, strain BCK2, stronger effect = lower value 0.989 | locus YFR010W, strain ubp6, stronger effect = lower value 0.982 | locus YGL078C, strain dbp3, stronger effect = lower value 0.99 | locus YGL086W, strain mad1, stronger effect = lower value 0.969 | locus YGL167C, strain pmr1, stronger effect = lower value 1 | locus YGL173C, strain kem1, stronger effect = lower value 0.993 | locus YGL227W, strain vid30, stronger effect = lower value 1 | locus YGL240W, strain doc1, stronger effect = lower value 0.989 | locus YGL248W, strain PDE1, stronger effect = lower value 0.964 | locus YGL253W, strain hxk2, stronger effect = lower value 0.988 | locus YGR135W, strain pre9, stronger effect = lower value 0.94 | locus YGR229C, strain SMI1, stronger effect = lower value 0.941 and 0.953 | locus YGR252W, strain gcn5, stronger effect = lower value 0.841 | locus YHR013C, strain ard1, stronger effect = lower value 0.976 | locus YHR027C, strain rpn1, stronger effect = lower value 0.96 | locus YHR030C, strain SLT2, stronger effect = lower value 0.997 and 1.01 | locus YHR079C, strain IRE1 (second series), stronger effect = lower value 0.997 | locus YHR079C, strain IRE1, stronger effect = lower value 1.01 | locus YHR094C, strain hxt1, stronger effect = lower value 0.997 | locus YHR129C, strain ARP1, stronger effect = lower value 0.995 | locus YHR142W, strain chs7, stronger effect = lower value 0.91 | locus YHR200W, strain rpn10, stronger effect = lower value 0.991 | locus YIL066C, strain RNR3, stronger effect = lower value 0.992 | locus YIL073C, strain SPO22, stronger effect = lower value 0.918 | locus YIL125W, strain kgd1, stronger effect = lower value 0.981 | locus YIR030C, strain dcg1, stronger effect = lower value 0.99 | locus YJL092W, strain hpr5, stronger effect = lower value 0.971 | locus YJL095W, strain BCK1 (second series), stronger effect = lower value 0.973 | locus YJL095W, strain BCK1, stronger effect = lower value 0.941 and 0.998 | locus YJL115W, strain asf1, stronger effect = lower value 0.97 | locus YJL129C, strain trk1, stronger effect = lower value 1.01 | locus YJL134W, strain LCB3, stronger effect = lower value 0.982 | locus YJL154C, strain vps35, stronger effect = lower value 0.975 | locus YJL164C, strain tpk1, stronger effect = lower value 0.989 | locus YJL166W, strain qcr8, stronger effect = lower value 0.958 | locus YJL168C, strain set2, stronger effect = lower value 0.998 | locus YJL187C, strain SWE1 (second series), stronger effect = lower value 0.979 | locus YJL187C, strain SWE1, stronger effect = lower value 0.973 | locus YJR043C, strain POL32, stronger effect = lower value 1.01 | locus YJR066W, strain TOR1, stronger effect = lower value 0.949
active: locus YAL026C, strain drs2, stronger effect = lower value 0.768
